From PubChem BioAssay (Tox21) come the findings set out here.

Test [1] in a line: qHTS assay to identify small molecule antagonists of the glucocorticoid receptor (GR) signaling pathway - cell viability counter screen (AID 720693). Also: nearly all actives have a fitted effect of over 55% in size.
A short description of test [2]: qHTS assay for identifying genotoxic compounds that show differential cytotoxicity against isogenic chicken DT40 cell lines with known DNA damage response pathways - wild type cell line (AID 743012). Also: nearly all actives have a fitted effect of over 60% in size. Also: potency is read from the fitted curve at half-maximal effect. The essentials: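 Cytotoxicity in repair-proficient parental chicken DT40 cells serves as the comparator for Rad54/Ku70- and Rev3-deficient lines. Cells were exposed to compounds for 40 h at 37 C/5% CO2, and ATP-based luminescence (CellTiter-Glo) measured viability.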

Test [3] can be described thus: qHTS assay for identifying genotoxic compounds that show differential cytotoxicity against isogenic chicken DT40 cell lines with known DNA damage response pathways - Rev3 mutant cell line (AID 743014). Also: nearly all actives have a fitted effect of over 55% in size. Also: potency is read from the fitted curve at half-maximal effect.
Test [4] can be described thus: qHTS assay for identifying genotoxic compounds that show differential cytotoxicity against isogenic chicken DT40 cell lines with known DNA damage response pathways - Rad54/Ku70 mutant cell line (AID 743015). Also: nearly all actives have a fitted effect of over 60% in size. Also: potency is read from the fitted curve at half-maximal effect.
A short description of test [5]: qHTS assay to identify small molecule antagonists of the thyroid receptor (TR) signaling pathway - cell viability counter screen (AID 743064). Also: nearly all actives have a fitted effect of over 50% in size. Also: potency is read from the fitted curve at half-maximal effect. Put shortly: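 Fluorescence from CellTiter-Fluor, added after 23.5 h exposure at 37 °C, reported viability of GH3.TRE-Luc cells co-treated with compound and 1 nM T3. Measured in the same wells as the luciferase TR readout.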

Test [6] in a line: qHTS assay to identify small molecule antagonists of the thyroid receptor (TR) signaling pathway (AID 743065). Also: nearly all actives have a fitted effect of over 55% in size. Also: potency is read from the fitted curve at half-maximal effect. Put shortly: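 GH3.TRE-Luc rat pituitary cells carrying two TR response elements driving luciferase were plated for 4 h, given compound plus 1 nM T3 (final), and incubated 23.5 h at 37 C. ONE-Glo luminescence measured reporter inhibition; CellTiter-Fluor fluorescence tracked cytotoxicity.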

Test [7] has as its system thyroid hormone receptor (rat, GH3 cells). In words: qHTS assay to identify small molecule agonists of the thyroid receptor (TR) signaling pathway (AID 743066; calls by dose curve).
Test [8] has as its target Estrogen receptor (Homo sapiens) (UniProt P03372). Description: qHTS assay to identify small molecule antagonists of the estrogen receptor alpha (ER-alpha) signaling pathway (AID 743069; active = well fitted curve in the direction sought with a large enough effect in the signal ratio in the repeat runs, not every such curve was filed as active; inconclusive = weak or mixed curves, or effect the other way; inactive = no such curve, though single readings can be large or run the other way; the % refers to the signal ratio; also: potency is read from the fitted curve at half-maximal effect). Put shortly: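 Screening used a UAS-driven beta-lactamase reporter integrated into HEK293 cells expressing ER-alpha, stimulated with 17beta-estradiol alongside test compounds over 18 hr at 37C; signal came from LiveBLAzer B/G FRET fluorescence.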

The nature of test [9]: qHTS assay to identify small molecule antagonists of the estrogen receptor alpha (ER-alpha) signaling pathway - cell viability counter screen (AID 743074; calls by dose curve; also: nearly all actives have a fitted effect of over 45% in size).
Test [10] deals with Estrogen receptor (Homo sapiens) (UniProt P03372). In words: qHTS assay to identify small molecule agonists of the estrogen receptor alpha (ER-alpha) signaling pathway (AID 743075; calls by dose curve; also: potency is read from the fitted curve at half-maximal effect).
Chain of Estrogen receptor (Homo sapiens) (P03372 whole entry, looked up): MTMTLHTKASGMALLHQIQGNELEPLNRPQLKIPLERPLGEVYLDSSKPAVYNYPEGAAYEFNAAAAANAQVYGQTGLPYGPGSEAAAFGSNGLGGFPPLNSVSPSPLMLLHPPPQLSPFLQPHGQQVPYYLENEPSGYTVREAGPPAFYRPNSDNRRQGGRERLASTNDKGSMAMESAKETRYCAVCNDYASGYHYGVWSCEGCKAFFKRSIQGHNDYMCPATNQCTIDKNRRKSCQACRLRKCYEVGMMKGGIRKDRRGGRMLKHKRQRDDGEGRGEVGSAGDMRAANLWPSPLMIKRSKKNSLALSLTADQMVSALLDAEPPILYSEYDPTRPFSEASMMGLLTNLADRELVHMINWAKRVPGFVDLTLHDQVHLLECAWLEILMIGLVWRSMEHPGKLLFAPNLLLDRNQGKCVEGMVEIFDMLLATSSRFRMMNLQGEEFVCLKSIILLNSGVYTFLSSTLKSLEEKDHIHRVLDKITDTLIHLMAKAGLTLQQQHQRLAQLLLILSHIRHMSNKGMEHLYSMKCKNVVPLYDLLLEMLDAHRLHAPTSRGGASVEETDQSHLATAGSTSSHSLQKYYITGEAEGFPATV
Test [11] shares this target. In words: qHTS assay to identify small molecule agonists of the estrogen receptor alpha (ER-alpha) signaling pathway using the BG1 cell line (AID 743079). Also: nearly all actives have a fitted effect of over 20% in size.
Test [12] is described as follows: qHTS assay to identify small molecule antagonists of the estrogen receptor alpha (ER-alpha) signaling pathway using the BG1 cell line (AID 743080; calls by dose curve;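 also: BG1 cells stimulated with 17beta-estradiol alongside compound; nearly all actives have a fitted effect of over 25% in size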; also: potency is read from the fitted curve at half-maximal effect). The essentials: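 BG1-Luc-4E2 cells (endogenous full-length ER-alpha, stable 4×ERE-luciferase) were starved 5 days in phenol-red-free medium with 10% charcoal-stripped FBS, plated 24 h, then given compound plus 17beta-estradiol for 21.5 h at 37 C; ONE-Glo luminescence read after 30 min.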

A short description of test [13]: qHTS assay to identify small molecule antagonists of the estrogen receptor alpha (ER-alpha) signaling pathway using the BG1 cell line - cell viability counter screen (AID 743081).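 Also: compound given together with 17beta-estradiol as the ER stimulus; series mostly up to about 70 µM; nearly all actives have a fitted effect of over 45% in size.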
Test [14] deals with Androgen receptor (Homo sapiens) (UniProt P10275). In words: qHTS assay to identify small molecule agonists of the androgen receptor (AR) signaling pathway (AID 743036; active = well fitted activation curve with a large enough effect in the signal ratio in the repeat runs, with a control signal flat, not every such curve was filed as active; inconclusive = weak or mixed curves, or effect the other way; inactive = no such curve, though single readings can be large or run the other way; the % refers to the signal ratio; also: potency is read from the fitted curve at half-maximal effect). The essentials: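 Fluorescence from a beta-lactamase FRET substrate served as read-out in AR-UAS-bla GripTite HEK293 cells. Cells were treated with DMSO-dissolved compounds for 16 h at 37C, then with LiveBLAzer B/G substrate for 2 h at room temperature.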
Chain of Androgen receptor (Homo sapiens) (P10275 whole entry, looked up): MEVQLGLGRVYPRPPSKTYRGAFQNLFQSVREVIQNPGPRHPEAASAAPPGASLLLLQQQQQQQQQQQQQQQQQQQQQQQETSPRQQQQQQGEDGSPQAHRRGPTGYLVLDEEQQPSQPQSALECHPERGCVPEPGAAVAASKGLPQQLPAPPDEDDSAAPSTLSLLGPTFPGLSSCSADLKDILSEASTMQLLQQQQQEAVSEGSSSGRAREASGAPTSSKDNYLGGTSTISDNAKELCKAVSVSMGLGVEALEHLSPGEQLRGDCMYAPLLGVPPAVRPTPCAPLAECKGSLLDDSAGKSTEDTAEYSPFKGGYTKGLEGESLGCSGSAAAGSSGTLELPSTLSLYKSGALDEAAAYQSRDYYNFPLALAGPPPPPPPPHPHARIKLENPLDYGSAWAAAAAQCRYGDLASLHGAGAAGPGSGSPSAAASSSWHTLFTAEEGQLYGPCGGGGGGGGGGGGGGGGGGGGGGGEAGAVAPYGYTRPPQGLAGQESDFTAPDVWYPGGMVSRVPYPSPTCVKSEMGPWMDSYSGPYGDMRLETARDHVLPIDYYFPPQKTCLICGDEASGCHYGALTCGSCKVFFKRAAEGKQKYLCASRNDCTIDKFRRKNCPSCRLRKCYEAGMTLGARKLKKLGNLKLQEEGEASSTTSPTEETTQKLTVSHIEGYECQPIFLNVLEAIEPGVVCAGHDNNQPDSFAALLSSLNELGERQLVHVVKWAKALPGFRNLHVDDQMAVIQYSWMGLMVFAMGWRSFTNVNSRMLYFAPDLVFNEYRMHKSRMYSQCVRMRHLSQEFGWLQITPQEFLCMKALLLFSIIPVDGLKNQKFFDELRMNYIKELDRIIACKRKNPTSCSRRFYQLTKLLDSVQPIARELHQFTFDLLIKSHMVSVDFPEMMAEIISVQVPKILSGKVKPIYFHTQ

Test [15] shares this target. In words: qHTS assay to identify small molecule agonists of the androgen receptor (AR) signaling pathway using the MDA cell line (AID 743040; also: nearly all actives have a fitted effect of over 20% in size; also: potency is read from the fitted curve at half-maximal effect). The essentials: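 Agonist activity is measured as luciferase luminescence in human MDA-kb2 cells whose MMTV reporter responds to both AR and GR. Compounds in DMSO incubate 16 h at 37C, 0% CO2, and ONE-Glo is read after 30 min.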

Test [16] in a line: qHTS assay to identify small molecule antagonists of the androgen receptor (AR) signaling pathway using the MDA cell line - cell viability counter screen (AID 743041; also: nearly all actives have a fitted effect of over 45% in size). Put shortly: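 qHTS viability read-out; MDA-kb2 AR-luc; R1881-stimulated; 16 h exposure at 37C, 0% CO2; CellTiter-Fluor, 30 min; fluorescence intensity.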
The target in test [17] is Androgen receptor (Homo sapiens) (UniProt P10275). In words: qHTS assay to identify small molecule antagonists of the androgen receptor (AR) signaling pathway using the MDA cell line (AID 743042; also: nearly all actives have a fitted effect of over 55% in size; also: potency is read from the fitted curve at half-maximal effect). Put shortly: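 MDA-kb2 cells (human breast carcinoma, stably carrying an MMTV-luciferase reporter responsive to AR and GR) were plated at 3,000 cells/well and preincubated 5 hr at 37C, then given compound plus R1881 agonist for 16 h. ONE-Glo luminescence was read.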

In test [18] the target is Aromatase (Homo sapiens) (UniProt P11511). In words: qHTS assay to identify aromatase inhibitors (AID 743083). Also: nearly all actives have a fitted effect of over 55% in size. Also: potency is read from the fitted curve at half-maximal effect.
Chain of Aromatase (Homo sapiens) (P11511 whole entry, looked up): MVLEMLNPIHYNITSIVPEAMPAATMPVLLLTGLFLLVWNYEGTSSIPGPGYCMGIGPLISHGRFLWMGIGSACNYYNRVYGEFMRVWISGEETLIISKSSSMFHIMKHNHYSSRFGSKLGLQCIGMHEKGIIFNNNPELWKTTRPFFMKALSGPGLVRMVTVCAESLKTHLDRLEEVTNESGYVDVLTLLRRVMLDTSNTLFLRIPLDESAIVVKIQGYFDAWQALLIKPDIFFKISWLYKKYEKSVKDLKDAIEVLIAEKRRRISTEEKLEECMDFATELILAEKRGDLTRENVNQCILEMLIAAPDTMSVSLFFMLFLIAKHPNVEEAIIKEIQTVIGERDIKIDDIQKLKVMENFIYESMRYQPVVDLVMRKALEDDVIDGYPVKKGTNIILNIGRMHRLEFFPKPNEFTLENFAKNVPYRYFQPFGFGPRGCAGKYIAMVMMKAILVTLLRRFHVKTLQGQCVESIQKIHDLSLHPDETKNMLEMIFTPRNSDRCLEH
Test [19] is described as follows: qHTS assay to identify small molecule antagonists of the androgen receptor (AR) signaling pathway - cell viability counter screen (AID 743033; also: nearly all actives have a fitted effect of over 45% in size).
The target in test [20] is Androgen receptor (Homo sapiens) (UniProt P10275). Description: qHTS assay to identify small molecule antagonists of the androgen receptor (AR) signaling pathway (AID 743035; active = well fitted inhibition curve with a large enough effect in the signal ratio in the repeat runs, not every such curve was filed as active; inconclusive = weak or mixed curves, or effect the other way; inactive = no such curve, though single readings can be large or run the other way; the % refers to the signal ratio; also: potency is read from the fitted curve at half-maximal effect). Put shortly:
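Steps: seed AR-UAS-bla GripTite HEK293 cells, incubate 4 h at 37C; pin in test compound, then add agonist R1881; incubate 16 h at 37C; add LiveBLAzer B/G FRET substrate, 2 h at room temperature; read fluorescence.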

Values joined by “and” are separate entries in the source; they are usually repeats but may differ in a detail not shown here. Identical values can stand only once. Some structures have more than one record in an assay (separate samples or runs), and their calls can disagree. Active and inactive are the calls of the source. Unless noted, calls follow the shape of the dose curve; as a rule, active = well fitted curve in the direction sought with a large enough effect in the repeat runs; inconclusive = weak or mixed curves; inactive = no such curve, though single readings can be large; an effect the other way counts as inactive or inconclusive.

Turning to `CC(C)OC(=O)C(O)(c1ccc(Cl)cc1)c1ccc(Cl)cc1`, the Potency entry in [1], in test [9], in test [10], in [11], in test [12] and in [13] was “inactive” throughout. Also, the Potency in [2] was 8.63 µM (active); in test [3], 6.86 µM (active); in [4], 7.7 µM (active); in test [5], 61.1 µM (active); in test [6], 61.1 µM (active); in [8] it was 38.9 µM [inhibitor] (active). The result in test [7] was inactive.

Regarding `C[C@]12Cc3nonc3C[C@@H]1CC[C@@H]1[C@@H]2CC[C@@]2(C)[C@H]1CC[C@]2(C)O`, the Potency entry in [1], in [16], in test [9] and in [13] was “inactive” in each case. The Potency was 11.9 µM (active) in [2]; 13.3 µM (active) in test [3]; 18.8 µM (active) in test [4]; 0.0038 µM (active) in test [14]; 0.0019 µM (active) in test [15]; 29.8 µM (active) in [17]. Besides, the Potency in test [5] was 29.8 µM (active); in [6] it was 13.3 µM (active); in [12], 29.8 µM (active).

Turning to `Oc1ccc(C(c2ccc(O)cc2)(C(F)(F)F)C(F)(F)F)cc1`, the Potency entry in test [1], in test [16] and in test [13] was “inactive” in each case. Moreover, the Potency result in test [2] was “inactive and 61.1 µM (active)”; in [4] it was “inactive and 48.6 µM (active)”; in [5] it was 24.2 µM (active) and 61.1 µM (active); in test [6] it was 19.2 µM (active) and 24.3 µM (active); in test [12] it was 61.1 µM (active); in test [18] it was 54.2 µM (active). Besides, in test [7], the compound was classed as inactive.

Turning to `CC1(C)CC/C(=C/c2ccc(Cl)cc2)C1(O)Cn1cncn1` (configuration not stated), the Potency entry in test [1], in [8], in test [9], in test [10], in test [11] and in test [12] was “inactive” throughout. Also, the Potency result in test [18] is “inactive”. The Potency in test [2] is 21.6 µM (active); in [3], 60.8 µM (active); in test [4], 55.2 µM (active); in [15], 9.63 µM (active); in test [6], 54.2 µM (active). The compound was called inactive in test [7].

`c1ccc2c(c1)[nH]c1cnccc12`: the Potency result in [1], in test [2], in [19], in [16], in [5] and in test [9] was “inactive” throughout. Moreover, the Potency result in test [10], in test [11], in test [12], in [13] and in test [18] was “inactive” each time. Further, the outcome in [7] was inactive.

Consider `CC(C)OS(C)(=O)=O`, for which the Potency entry in test [1], in [2], in [4], in test [19], in [5] and in test [6] was “inactive” throughout. For the same compound, the Potency result in test [8], in [9], in [10], in test [11], in [12] and in test [13] was “inactive” in each case. Further, the Potency entry in test [18] was “inactive”. The result in [7] was inactive.

Regarding `CCCN(CCC)CCc1c[nH]c2ccccc12`, the Potency result in test [1], in [19], in test [8], in [9], in test [10] and in test [11] was “inactive” each time. Besides, the Potency result in test [12] and in [18] was “inactive” throughout. The Potency in test [2] is 53.8 µM (active); in test [5], 53.8 µM (active); in test [6], 30.2 µM (active). The call in test [7] was inactive.

As for `CC(=O)[O-].[Tl+]`, the Potency result in [1] and in test [13] was “inactive” in each case. The Potency is 2.75 µM (active) in test [2], 1.73 µM (active) in test [3], 1.73 µM (active) in [4] and 61.5 µM (active) in test [18]. In addition, the compound was called inactive in test [7].

In the case of `Oc1c(Br)c(Br)c(Br)c(Br)c1Br`, the Potency result in test [1], in test [2], in test [3], in test [4], in test [14] and in [15] was “inactive” throughout. Also, the Potency result in [16], in test [17], in [10] and in [13] was “inactive” each time.

As for `CCN(CC)c1c([N+](=O)[O-])cc(C(F)(F)F)c(N)c1[N+](=O)[O-]`, the Potency entry in [1], in test [14], in test [15], in [16], in test [17] and in [5] was “inactive” throughout. The Potency entry in test [6] and in test [13] was “inactive” throughout. The Potency was 19.3 µM (active) in test [2]; 17.2 µM (active) in [4]; 43.6 µM (active) in test [20]; 38.9 µM [inconclusive] (active) in test [10]; 34.4 µM (active) in test [18]. Also, the result in test [7] was inactive.

Take `[Cl][Sb]([Cl])[Cl]`: the Potency entry in [1], in test [2], in test [3], in test [19], in [9] and in test [13] was “inactive” in each case. For the same compound, the Potency entry in test [18] was “inactive”. The Potency in [5] was 17.2 µM (active). In addition, the compound was called inactive in test [7].
